Measurements taken from the supplement of paper PMC6555819.

Experiments:
Assay in all cases: PBM binding z-score (relative to random genomic background probes); higher = stronger binding; sequences stand for … in GC…GCGATTGACAGCGTAGAATGAAGG
[1] = system: RARb homodimer (NR concentration 270 nM)
How it was run: (§1)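 Binding buffer was PBS pH 7.4 with 2% milk, 0.02% Triton X-100, 1 mM DTT, 0.2 mg/mL BSA and 0.4 mg/ml salmon testes DNA. In it, ligand-free nuclear receptor dimers were incubated 1 h on custom Agilent 4×180K protein-binding microarrays carrying double-stranded probes. Antibodies against each partner (one per run) detected binding, and z-scores were calculated against random background probes after regression normalization of scanned fluorescence.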

[2] = system: RARg:RXRa (NR concentration 270 nM, RXRa partner concentration 90 nM)
How it was run: as §1

[3] = system: RARg homodimer (NR concentration 270 nM)
How it was run: as §1

[4] = system: RXRa DBDmut IVT, anti-RXR (DBD mutation: RXRa K156A/R161A, NR concentration 90 nM)
How it was run: as §1

[5] = system: RXRa homodimer (NR concentration 180 nM)
How it was run: as §1

[6] = system: THRa:RXRa (NR concentration 90 nM, RXRa partner concentration 90 nM)
How it was run: as §1

[7] = system: THRa homodimer (NR concentration 90 nM)
How it was run: as §1

[8] = system: VDR homodimer (NR concentration 270 nM)
How it was run: as §1

Sequence | PBM binding z-score [1] | PBM binding z-score [2] | PBM binding z-score [3] | PBM binding z-score [4] | PBM binding z-score [5] | PBM binding z-score [6] | PBM binding z-score [7] | PBM binding z-score [8]
CTTAGCAGGCCAGGGTCACTCAAGCATTTCGCTT | 2.87 | 2.99 | 2.53 | 0.934 | 3.39 | 2.93 | 1.32 | 1.28
CCTACTGGGCCACGAAAGGTCATTCATTCAGTGA | 4.77 | 4.77 | 4.33 | 0.665 | 5.17 | 3.8 | 0.995 | 2.83
TATCCTAGGTCATTGGGCCAGTATAGTACGCATC | 3.29 | 4.22 | 4.55 | 2.33 | 3.37 | 3.25 | 1.52 | 1.65
ACTTACGGGTCAACGAGGTTATTGCACGCGTATA | 3.55 | 5.66 | 4.9 | 3.01 | 6.27 | 4.05 | 1.2 | 4.35
CGAACTAGGTCATCCAGGACACTGAATACATTGA | 3.19 | 4.13 | 4.86 | 2.38 | 3.13 | 4.19 | 3 | 3.09
CGAACTAGGTCATCCAGGACAGAGAATACATTGA | 2.81 | 4.02 | 4.59 | 2.33 | 3.1 | 3.49 | 1.8 | 1.64
ACTAGTAGTTGACTTAGGGCAACCGATACGACGC | 0.773 | 0.36 | 0.487 | -0.14 | 0.393 | 1.44 | -0.151 | -0.0873
TCAAATAGGTAAAAGGTGAAAGTCGGTGTGGTAA | 2.05 | 1.86 | 1.07 | 2.15 | 3.26 | 1.77 | 0.3 | 0.497
AGAATGAGGTTATTAAAATCAGGGAATTGCGGTC | 0.836 | 0.827 | 0.788 | 1.46 | 1.43 | 1.89 | 0.676 | 0.874
CGGACTAGGTCATCCAGGACAGTGAATACATTGA | 2.76 | 3.66 | 4.36 | 1.7 | 2.43 | 3.48 | 1.79 | 1.59
AATACAGGGTCACTAGGCCACAGTAGGTACGAAT | 3.36 | 5.36 | 4.87 | 2.86 | 5.56 | 3.38 | 1.32 | 2.95
CCAAGTTGGTCAGGAGGTCACACACCGGATATGA | 4.38 | 5.05 | 4.59 | 1.39 | 4.6 | 3.5 | 1.96 | 2.65
CGACCAAGGTCAGCAGGTCAGTGAAAGCGACGTG | 4.67 | 6.06 | 6.15 | 2.12 | 4.83 | 3.54 | 1.63 | 1.16
ATCGAAAGGTCGACGAGGTGTGTATACACCGTTT | 2.54 | 4.07 | 3.97 | 1.18 | 4.14 | 2.22 | -0.542 | 0.527
AGTCAAAGTTCATTTAGGTAACGTAAGATATGCT | 3.77 | 5.03 | 5.39 | 4.96 | 4.35 | 3.29 | 1.03 | 5.45
CCAGACAGGTGAGTAGGTAACTCAGCCTCGATTA | 0.326 | 0.196 | 0.224 | 0.331 | 0.246 | 0.0417 | 0.159 | -0.162
TCTCGGAGGACACGAAGGTCAGAGATTTCCAGAG | 3.84 | 3.05 | 4.12 | 0.78 | 1.99 | 2.92 | 1.1 | 1.7
ACTATTAGTTGACTTAGGGCAACCGTTACGACGC | 1.34 | 0.618 | 0.892 | 1.01 | 0.622 | 1.53 | 0.619 | 0.195
GCTTACGGGTCAAAGGTTGTAGCATGAATAGAAT | 2.84 | 5.74 | 4.09 | 2.43 | 8.07 | 3.2 | 0.00313 | 0.93

Sequence | PBM binding z-score [1] | PBM binding z-score [2] | PBM binding z-score [3] | PBM binding z-score [4] | PBM binding z-score [5] | PBM binding z-score [6] | PBM binding z-score [7] | PBM binding z-score [8]
ACCATTAGTTGAGACGAGGGCAACCGATAGGTTG | 1.3 | 0.676 | 0.629 | 0.383 | 0.669 | 2.63 | 0.525 | 1.04
CAAACTTGGTCAAGGTCAAAGTCGGTTTGTGCCA | 4.26 | 4.46 | 4.37 | 2.33 | 4.72 | 3.92 | 3.4 | 3.32
CCTACTGGGCCAAAGGTCGTTGATTCCAATGCTC | 2.03 | 2.66 | 1.07 | 0.474 | 2.82 | 1.5 | 0.0932 | 0.435
TTACCAAGGTGAACGTCGTTGATCCCTCTGTAGA | 0.909 | 0.602 | 0.629 | -0.298 | 1.19 | 2.32 | 0.991 | -0.626
TAGCCTAGGTCATGGCCCAGTATACCACGCGAAC | 3.06 | 4.47 | 4.41 | 0.508 | 3.73 | 3.38 | 1.49 | 0.698
ACTATTAGTTGAGACGGGGGCAACCGATAGGTTG | 1.92 | 2.03 | 1.77 | 1.55 | 1.42 | 3.01 | 1.12 | 1.98
CTACCAAGGTGAACAAGGTCGTTGAGTACTATTC | 2.27 | 1.92 | 1.43 | 1.64 | 2.39 | 3.28 | 1.83 | 3.27
GCTCGGAGGACAACGTCAGAGCTTTGTCCGTAGA | -0.35 | -0.399 | 0.158 | 0.00939 | -0.87 | 0.242 | -0.468 | -0.803
GCTTACGGGTCAAAGGTTATTGCATGAATAGAAT | 3.23 | 6.79 | 4.49 | 2.83 | 9.29 | 3.78 | 0.27 | 1.81
CGTCCTAGGTCAATGCTAGGTCAGTGAAAGCATT | 4.16 | 6.16 | 5.14 | 1.83 | 2.57 | 3.94 | 1.73 | 0.909
TCACGGAGGACACGAAGGTCAGAGCTTTCCAGAG | 3.7 | 3.41 | 3.86 | 0.991 | 1.91 | 2.73 | 0.917 | 1.42
GCTTGTAGAGCAAGGTTAAGAAAGACTAAGCTAA | -0.118 | 0.204 | 0.162 | -0.22 | 0.282 | 0.745 | -1.02 | -0.25
TCATATAGGAAAATGCTAGGTGAAAGTCCGATCT | 0.42 | 0.204 | 0.133 | 1.41 | 0.778 | 0.612 | 0.548 | 0.37
CCGACTGGGCCAAAAAGGTCATTGATGCCGATAA | 4.22 | 4.39 | 3.5 | 0.66 | 4.52 | 3.14 | 0.199 | 2.14
GCTTACGGGTCAAACGTTATAGCATGAATAGAAT | 2.24 | 4.8 | 4.42 | 2.47 | 5.6 | 2.24 | -0.707 | 1.11
TCTAGTTGGTCACGGAAGTCACACACGACGGGTA | 1.41 | 1.36 | 1.54 | 0.587 | 1.21 | 0.441 | 0.354 | 0.0407
CCGCGGAGGACAGAAGGTCAGAGCTGTCCGCTTT | 3.51 | 3.69 | 3.56 | 0.479 | 2.27 | 2.17 | -0.127 | 0.1
CCTAGCAGGCCATTCTGGGTCACTCAAGGCTTGA | 2.48 | 1.3 | 1.75 | 0.405 | 1.14 | 4.1 | 0.668 | 0.435
GTAACAAGGTGAATAGGTCGTTGATGAGTAGGCG | 1.9 | 2.74 | 1.68 | 0.149 | 2.29 | 2.06 | 0.594 | 0.415

Sequence | PBM binding z-score [1] | PBM binding z-score [2] | PBM binding z-score [3] | PBM binding z-score [4] | PBM binding z-score [5] | PBM binding z-score [6] | PBM binding z-score [7] | PBM binding z-score [8]
CTACCAAGGTGAACAAGGTCCTTGATTACTATTC | 1.02 | 0.733 | 0.947 | 0.723 | 0.86 | 2.29 | 1.03 | 0.358
CCGAGTAGGTTATGGGGCATTCGGGCAACGGTGA | 1.46 | 0.533 | 0.653 | -0.483 | 0.797 | 0.415 | 0.172 | -0.175
CGAACTAGGTCATCCAGGACAGCGAATACATTGA | 3 | 3.97 | 4.81 | 2.19 | 2.73 | 3.84 | 2.24 | 1.93
CCTAGCAGTCCAATCTGGGTCACTCAAGGCTTGA | 2.02 | 0.766 | 0.694 | 0.516 | 0.768 | 2.86 | 0.629 | 0.187
CCTACTGGGCCATTCAGAGGTCATAGATCATATG | 3.97 | 4.15 | 2.99 | 0.411 | 3.98 | 3.27 | 1.4 | 2.6
TCATTTAGGTAATACAGGTGAAAGTCGGCATCTA | 0.788 | 0.841 | 0.652 | 1.96 | 1.33 | 1.58 | 1 | 0.57
TCTTGTAGATCAAAGGTTAAGAAGGCCGAAGCCT | 1.58 | 1.95 | 0.702 | 0.627 | 3.37 | 1.51 | -0.402 | 0.0638
ACTGGCAGGCCAAGTTTGGGTCACTCAAACAAAG | 2.35 | 2.51 | 1.97 | -0.557 | 0.925 | 2.56 | 1.14 | -0.0755
GCTCGGAGGACAAGGTCAGAGCTTTGTCCGTAGA | 2.9 | 3.28 | 3.6 | 0.373 | 2.33 | 2.87 | 1.13 | 0.705
ATACGTAGGTTAGCTGGGGTCATTCAGACTAGGC | 3.71 | 4.03 | 3.01 | 1.65 | 5.42 | 4.9 | 2.74 | 4.13
CCGAGTAGGTTATGGCGCATTCAGGCAACGGTGA | 0.598 | 0.0806 | 0.1 | -0.0161 | 0.365 | 0.169 | 0.321 | -0.2
GGAACGAGGGCTTTCGAGTTGATAGCATGGCGAT | -0.798 | -0.258 | -0.353 | 0.228 | -0.0785 | 0.893 | -0.983 | 0.344
GATACAGGGTCAGGTAGAGGCCAGAGTATGGAAA | 3.48 | 6.43 | 4.46 | 0.77 | 4.13 | 3.18 | 0.846 | 1.25
GCGACTGGGGGATCAGCAGGTTACCATAACTTAA | 0.909 | 0.837 | 0.34 | 0.58 | 1 | 1.67 | 0.806 | 0.0827
ATATGTACGTTACATCCGGGTCATTCAGGCTATG | 2.41 | 1.61 | 1.24 | 1.2 | 2.07 | 3.14 | 2.93 | 2.95
TCTTGTAGATGAACAGGAGGTTAAGAAAGATCGA | 0.252 | 0.473 | 0.0838 | 0.572 | 0.784 | 0.65 | -0.383 | -0.297
CTCTAAAGGTCGTGCTCAGGTGAGTATACCAAAC | 2.96 | 5.08 | 3.88 | 2.33 | 4.64 | 4.37 | 1.31 | 1.37
TCTGCTAGGTCAGTTGGTCAGCTAGCGAGCTGCC | 2.51 | 2.7 | 3.71 | 0.477 | 0.644 | 1.18 | -0.284 | -0.49
ATCGAAAGGTCGTGAGGTGCGTATACAGAAAGGC | 2.59 | 4.2 | 3.57 | 1.16 | 4.65 | 2.45 | -0.17 | 1.59
